Measurements reported in PubChem BioAssay AID1508600 (Functional Genomics Laboratory (NCATS/FGL), 2020).
Among all 53,000 sequences or so, about 3,700 (7%) were called active. Shown is part of a subset that was picked to be rich in actives. Unmarked numbers belong to inactive results.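 How the source made its calls: active means gene knockdowns whose robust z-score for IL-1 alpha signal is at least 2 or at most -2, so actives lie on both sides; inactive means the rest.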

Assay: Components of the Cytosolic LPS Sensing Pathway: Gene Identification via Genome-wide siRNA Screen;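 further: robust z of the log signal after scaling to non-targeting control siRNA wells of the plate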
Settings: RAW264.7 macrophages, IL-1a HTRF, actives lie on both sides, screened at 100 nM (by protocol), cells primed 5 h with Pam3CSK4 first
In short: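 IL-1a HTRF of supernatants after 24 hour LipidA transfection of Pam3CSK4-primed (5 hours) RAW264.7 cells, 48h post-siRNA transfection (100 nM). Scores: percent of plate negative-control median, then log-based robust z-score.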

Row | Sequence | z-score
1 | GGCAUUUUUCUUAGUGAUCTT against Olfr1277 | -2.04 (active)
2 | GGGUUGUUUGUCUUGUUCGTT against Rspo2 | 0.847
3 | GGGUGGCUAUGGACAAAAATT against Arl5c | 0.887
4 | GGGUUCUUUUAGGUUGUCATT against Ccdc85a | -0.123
5 | GGAUACAAAUGAAAGCUUATT against Zfp354b | -0.307
6 | GGCAACUUCAAGUCCAUAUTT against Pnma3 | 3.18 (active)
7 | GGAGAUAAAAAUCCAAGCATT against Stx19 | 0.274
8 | CCAUGUACCAGAUUAAGUATT against Krt8 | 1.16
9 | GGCUCUGGUCCAAGAAAUGTT against C4b | -0.176
10 | GGCAAAGAGUGGUAAGAGUTT against Olfr1166 | -2.72 (active)
11 | GUCCUGGAAGAAAUGAGAATT against Ifna4 | 0.781
12 | GCUAAUAAUGGUCAAAGCCTT against Prrt3 | -0.963
13 | GGACAUGGUACCACAGGAGTT against Tenm4 | 0.643
14 | CCCAGGUGUAUUUUACAUATT against D10Wsu102e | -0.00657
15 | GGACCUGAAUAAGACUAUUTT against Lgmn | -0.429
16 | GGACAUGGAUCAAAGUUCATT against Zfp40 | -0.645
17 | GGCUGUAAUGACGAAUACATT against Naa25 | 0.764
18 | GGUUCCACAGUGGCAAAUGTT against Vmn1r202 | 0.957
19 | GCUACGUAAACGGAAGGCUTT against Abraxas1 | 0.272
20 | CCGGUUGUUUUGAGUGUUGTT against Rad9b | 1.09
21 | GGUGCUUUCUGGAUGAAGATT against Akirin1 | -0.282
22 | GGUUGAUUCCAACGACAUCTT against Tinagl1 | -0.173

Row | Sequence | z-score
23 | GGGAAAACCAUACAAAAUATT against Olfr228 | -0.525
24 | GGCUCAAGGAACAUGAGGCTT against Gtsf2 | -0.0452
25 | GGAUCUUCCUCAUCACCCUTT against Ube4a | 0.657
26 | GGAGAUUGUGGAAAUGCUUTT against Skiv2l | 0.459
27 | GCUCCAGAUGUUCAGAGCUTT against Fbxo9 | -2.43 (active)
28 | GGAGAAAGUCAAGAUCAAATT against Gpr4 | 2.12 (active)
29 | GCUGAGGCAAUUUCAACUUTT against Ctla4 | 0.169
30 | GAUCCUGCAUCUUUAGUGUTT against Ascl1 | -0.0831
31 | CGUGGACUUAAUAUUUCAGTT against Btbd7 | 0.685
32 | GCGUGUCCUAUAGCAUCUGTT against Cela1 | -0.106
33 | GCCAUGCAAAUCGAUGGGUTT against Rora | -2.69 (active)
34 | CCAUGCACAAUUACAAGCUTT against Ret | -0.000288
35 | CCAAGCGAAUGUCAAAAUATT against Fam163a | 0.66
36 | GCACCUUCAACCAACAAGGTT against Dph3 | -0.311
37 | GGUAUCAAGGCUCUGGUGUTT against Ifnlr1 | -0.602
38 | GGGAGAGAGAAAAAGAAAATT against Park7 | 0.94
39 | GGGAAUCAACGCAAAGUUGTT against Pcdhga5 | -0.00294
40 | CGAUACUGUGCAAAGAAUCTT against Nepro | 0.231
41 | GGCUCAAUAAUGUUUUCAATT against Smpd3 | 3.18 (active)
42 | GGAACAUGUCUCCUGAUCUTT against Add3 | -1.07
43 | GACUGAGCUUCUGUGAUGGTT against Olfr921 | -2.5 (active)
44 | CGCAGCGACCAGCUUUCAATT against Srebf2 | 0.789

Row | Sequence | z-score
45 | GGAUAACAGAGAUUUCUCCTT against Il15ra | 0.0534
46 | GCGACAACUGUGAUAUACCTT against Liph | -0.485
47 | GCAGGUGAAAAGCAAUCCUTT against Prss27 | 1.03
48 | GGAGGAGAGAUGGUAAUCCTT against Olfr729 | -0.185
49 | GGAAAUCAAGCCCUACAUCTT against Col4a2 | 0.152
50 | CCAAGGACACUAUACAAAUTT against Fank1 | 0.957
51 | GGAAACAAGGAUAUUCUUUTT against Fanca | 0.859
52 | GCUGGAUAGCUAAAAUGAUTT against Gimap5 | -0.0294
53 | GCAAAUUGGUCAUCGACUGTT against Alg1 | 0.0456
54 | GCAUCUCAGCUCUGAUUUATT against Fgfbp3 | 0.758
55 | GGGUGAAAGAAAGAAAGAATT against Plp1 | -0.883
56 | GGAGCUGUAAAGGCUACAATT against Sulf2 | 4.14 (active)
57 | GGUGCAGUUUAAGAGAGAATT against Tmcc3 | -0.224
58 | GGCGAUUCUGGCUCUCUUUTT against Commd9 | 1.28
59 | CCCGCUAUUUGGUGCUAACTT against Amh | 3.21 (active)
60 | GCUCAACAAAGCCUGUUCGTT against Zp3 | 2.35 (active)
61 | GCUGCUCCCUCUAAUAAAATT against Cbr1 | -0.913
62 | GCACGUACUGUUCUAGAAGTT against Kcng4 | 1.48
63 | GGUAUCUGUGUGACUUCACTT against Pgpep1 | 3.63 (active)
64 | GGACCGCCUUCAACAACAATT against Tpgs1 | 2.68 (active)
65 | GGUGACUCUGAUUCUCAUATT against Slc22a13 | -0.176
66 | GGAAACGAUGAAGAACAAATT against 4933427D06Rik | -0.714

Row | Sequence | z-score
67 | GUACCUCUACUAUUCCUUUTT against Krtap5-2 | -0.13
68 | CGACCAGAAGUGGUAUGUCTT against Adra2a | -1.03
69 | GGUCGUCCAGCUGAAGAACTT against Mecr | 0.721
70 | GCUAGCAAGUGAGAUGGAGTT against Mbd3l1 | 1.58
71 | GGACAGUGUCUAGAUAUUGTT against Fbln5 | -1.18
72 | CGGGUUCUACUAUCAUGCATT against Ltbp4 | 0.259
73 | GCCUGCUUAAGCUACUUAUTT against Fam210b | -1.04
74 | GGCACACACUGAUUUUUUUTT against Cops2 | 0.0987
75 | GCUCAUCCAUUACGAGUUGTT against Dusp18 | 0.878
76 | GGGAAUGGAGGUCCAGAUUTT against Spatc1l | -2.33 (active)
77 | GGAACAAAGAGUUUAAGGATT against Olfr1415 | 0.379
78 | GCAUACCCUAUUUAGUUUUTT against Gpr33 | -0.00896
79 | GGUCCACAGUACCACAUAATT against Tespa1 | -3.2 (active)
80 | CCUGAAUGACCUAGGGCCUTT against Adam8 | 0.286
81 | GAGUUGUACUCUUCACUAUTT against Olfr497 | -2.6 (active)
82 | GCACUUACUCAUUAAUCACTT against Rnf20 | -2.56 (active)
83 | GGUAUUCGAAGCAUACAAUTT against Pdha2 | 3.47 (active)
84 | CCUGGAACUUGUUGGAAGCTT against Igsf3 | 0.799
85 | GGCGAUCCACAGGAACUCUTT against Tiam1 | -1.23
86 | GGUCCAGAGAAUGUUAUUATT against Spinkl | 0.263
87 | CCAAUUACGGAGAUUGGAATT against Tspan6 | -0.803
88 | GGAAUGUUGGAAUCAAUUGTT against Gcm1 | 2.83 (active)

Row | Sequence | z-score
89 | CCGAGACAUAUACAAAGGATT against Klkb1 | -0.36
90 | GGAUAGAAACAUUUCUGUGTT against Olfr1145 | 2.1 (active)
91 | GCUGAUAAAUCUGAACUACTT against Dhrs7 | 1.15
92 | GGCAUUUUCACAAAAGACUTT against Rab23 | -1.43
93 | CCCAACUCGGUUUUUUUCUTT against Olfr1037 | 0.827
94 | GGUAACAACUUUUAAGCCUTT against Prps2 | -0.318
95 | CCAGCAGUAAACUGGAAAUTT against Arhgap25 | -1.53
96 | GGAACAUGACAUUUUUGUCTT against Smdt1 | -0.561
97 | GGUAUAAGUUGGCAAGAUCTT against Cry2 | 0.849
98 | GGGUGAGACUUUUAUUAUUTT against Epdr1 | -0.468
99 | GGAGAAUCUUCAACACUGGTT against Adprh | -0.951
100 | GGAACAGGACAAUGACAGUTT against Gzme | 1.43
101 | GGCUACUGUUGCUGCAUUUTT against Lin7c | -2.49 (active)
102 | CCUGUACCUGCGUAUUCAATT against Grap | -1.63
103 | GGGCCUUUAGUCCUCAAAGTT against Psmg3 | 0.387
104 | CCCGUAUGGAUGUGGUAACTT against Tmem239 | -1.39
105 | GCCAUAUCAACUCAGAUCATT against Ssh2 | 5.04 (active)
106 | GGAAUGGUAUCAGACUUCUTT against Tarm1 | 1.54
107 | GCAAGAUCCGUACAUAGCATT against Wdr48 | -1.43
